The source of these data is PubChem BioAssay (Tox21).

Structures are written as SMILES. Where “and” joins values, the source holds several entries; their conditions need not be identical. Identical values can stand only once. Inconclusive results are not listed. The source holds several records for some structures; these can differ, active in one and inactive in another. Calls of active or inactive are those of the source. Unless noted, the call rests on the fitted dose curve.

Assay [1] is described as follows: Nuclear factor erythroid 2-related factor 2/antioxidant responsive element (Nrf2/ARE) small molecule agonists: qHTS cell viability counter screen in human keratinocytes (AID 1919968; active means well fitted cell-killing curve with a large enough effect in the repeat runs; further: nearly all actives have a fitted effect of over 55% in size). A digest of the protocol: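 CellTiter-Fluor fluorescence, read 1 h after reagent, gave viability in the same wells as the ARE-luciferase assay. KeratinoSens cells (1,500/well) had 23 h compound exposure at 37 C/5% CO2 following 5 h plating.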

A short description of assay [2]: Nuclear factor erythroid 2-related factor 2/antioxidant responsive element (Nrf2/ARE) small molecule agonists: luciferase reporter gene qHTS assay in human keratinocytes (AID 1919969; further: nearly all actives have a fitted effect of over 35% in size; further: potency means the concentration at half of the fitted maximal effect). (In general: A reporter such as luciferase makes a cellular process visible.)
Assay [3] deals with Gonadotropin-releasing hormone receptor (Homo sapiens) (UniProt P30968). In words: Human gonadotropin-releasing hormone receptor (GnRHR) small molecule agonists, calcium flux assay in GnRHR-HEK293 cells (AID 1920063). Further: nearly all actives have a fitted effect of over 35% in size. The method, boiled down:
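Agonist mode: compounds at 15 concentrations, in triplicate, went onto calcium dye-loaded GnRHR-HEK293 cells. Intracellular calcium was then followed as 480/540 nm fluorescence at 1 s intervals over 3 min.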

Assay [4] is described as follows: G protein-coupled receptor (GPCR) small molecule agonists, calcium flux assay: HEK293 wild type cell line counter screen (AID 1920065). The method, boiled down: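 Calcium flux counter screen: compound added in agonist mode at 15 concentrations in triplicate to dye-loaded parental HEK293 cells. Fluorescence (480/540) read kinetically for 3 min; ATP served as positive control.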
Background: Calcium flux is commonly read through the fluorescence of an indicator in the cells.

Assay [5] is described as follows: p53 small molecule agonists, cell-based qHTS assay with human liver microsomes (AID 1963577). The method, boiled down: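 p53RE-bla cells, 4,000/well, compound added after 5 h, with human liver microsomes 0.5 mg/mL and NADPH 0.5 mg/mL final; 16 h at 37 C, then LiveBLAzer 2 h RT, fluorescence.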
Background: Quantitative high-throughput screening tests each substance at several concentrations.

Assay [6] is described as follows: p53 small molecule agonists, cell-based qHTS assay with rat liver microsomes (AID 1963578). A digest of the protocol:
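p53RE-bla cells, 4,000/well, pre-incubated 5 h, then given compounds plus rat liver microsomes (0.5 mg/mL final) and NADPH (0.5 mg/mL final). Incubation 16 h at 37 C; beta-lactamase reporter read by LiveBLAzer fluorescence after 2 h at room temperature.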

A short description of assay [7]: p53 small molecule agonists, cell-based qHTS assay with human liver microsomes: qHTS cell viability counter screen (AID 1963579). Further: nearly all actives have a fitted effect of over 45% in size. Further: potency means the concentration at half of the fitted maximal effect. The method, boiled down: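 p53RE-bla cells, 4,000/well, dosed 5 hours after plating, with human liver microsomes (0.5 mg/mL final) plus NADPH (0.5 mg/mL final), 16 hours at 37 C. Viability read as CellTiter-Glo luminescence after 30 min at room temperature.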

A short description of assay [8]: p53 small molecule agonists, cell-based qHTS assay with rat liver microsomes: qHTS cell viability counter screen (AID 1963580). Further: nearly all actives have a fitted effect of over 45% in size. A digest of the protocol: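 Cytotoxicity counter screen: intracellular ATP read by CellTiter-Glo luminescence in the p53 reporter wells. HCT-116 p53RE-bla cells were treated for 16 h at 37 C alongside rat liver microsomes and NADPH, each 0.5 mg/mL final.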

Assay [9] is described as follows: p53 small molecule agonists, cell-based qHTS assay: qHTS cell viability counter screen (AID 1963581). Further: nearly all actives have a fitted effect of over 45% in size. A digest of the protocol:
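Counter screen read by CellTiter-Glo luminescence (ATP content, 30 min at room temperature), run in the same wells as the beta-lactamase reporter read. HCT-116 p53RE-bla cells saw compounds for 16 h at 37 C.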

Assay [10] in a line: p53 small molecule agonists, cell-based qHTS assay (AID 1963582; active means well fitted activation curve with a large enough effect in the signal ratio in the repeat runs, not every such curve was filed as active; the % refers to the signal ratio). The method, boiled down:
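Read-out is beta-lactamase FRET fluorescence after 2 h at room temperature with LiveBLAzer B/G substrate. p53 response element-bla cells were treated 16 h at 37 C with compounds in DMSO, added 5 h after seeding.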

In assay [11] the target is 5-hydroxytryptamine receptor 2A (Homo sapiens) (UniProt P28223). In words: 5-hydroxytryptamine receptor 2A (HTR2A) small molecule antagonists, cell-based qHTS assay (AID 1963586). Further: nearly all actives have a fitted effect of over 45% in size. A digest of the protocol: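 CHO cells stably expressing human HTR2A were plated for 18 h at 37 C, then loaded with calcium dye for 1 h. Compounds were preincubated 5 min at room temperature before DOI (4 nM solution) was added. Kinetic fluorescence was read for 3 min.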

Assay [12] has the same target. In words: 5-hydroxytryptamine receptor 2A (HTR2A) small molecule agonists, cell-based qHTS assay (AID 1963587). Further: nearly all actives have a fitted effect of over 30% in size. The method, boiled down:
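Kinetic calcium-flux fluorescence (2 min, 1 sec intervals) after compound addition in agonist mode. HTR2A-CHO cells were cultured 18 h, then dye-loaded 1 h at 37 C.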

The target in assay [13] is Muscarinic acetylcholine receptor M1 (Homo sapiens) (UniProt P11229). In words: Cholinergic receptor muscarinic 1 (CHRM1) small molecule antagonists, cell-based qHTS assay (AID 1963588). Further: nearly all actives have a fitted effect of over 40% in size. A digest of the protocol: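 Compounds were tested at 15 concentrations in three independent runs. Dye-loaded CHRM1-CHO cells were exposed 5 min at room temperature before stimulation by acetylcholine added at 50nM. Intracellular calcium was read kinetically on FDSS for 3 min.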

Assay [14] shares this target. In words: Cholinergic receptor muscarinic 1 (CHRM1) small molecule agonists, cell-based qHTS assay (AID 1963589). Further: nearly all actives have a fitted effect of over 35% in size. A digest of the protocol: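 Agonist-mode calcium-flux screen: compounds at 15 concentrations, three independent runs, were pin-transferred onto dye-loaded human CHRM1-CHO cells. Fluorescence was then recorded kinetically every second over minutes.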
The target of assay [15] is Beta-2 adrenergic receptor (Homo sapiens) (UniProt P07550). In words: Adrenergic beta2 receptor (ADRB2) small molecule antagonists, cell-based qHTS assay (AID 1963592). Further: series mostly up to about 92 µM; nearly all actives have a fitted effect of over 50% in size. The method, boiled down:
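Assay format: CHO-ADRB2 cells, 18-20hr seeding at 37C/5% CO2, then compound plus 1nM isoproterenol agonist mix for 0.5hr RT. Homogeneous time-resolved fluorescence cAMP detection after 1hr, expressed as 665/615 nm ratio.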

Assay [16] can be described thus: cAMP Responsive Elements (CRE) small molecule agonists, cell-based qHTS assay (AID 1963590). A digest of the protocol:
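Agonist mode: compound added to CRE-bla HEK 293T cells (2,000/well, 18 h after plating) for 3 h at 37 C/5% CO2. Reporter activity detected via FRET beta-lactamase substrate, 2 h room-temperature loading.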

A short description of assay [17]: cAMP Responsive Elements (CRE) small molecule antagonists, cell-based qHTS assay (AID 1963591; active means well fitted inhibition curve with a large enough effect in the signal ratio in the repeat runs, not every such curve was filed as active; the % refers to the signal ratio). The method, boiled down: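 Antagonist mode: compounds are added alongside the adenylyl cyclase activator NKH477 (0.25 uM final) to CRE-bla HEK293T cells for 3 h. LiveBLAzer FRET substrate, 2 h at room temperature, reports bla expression.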
Assay [18] concerns the target Beta-2 adrenergic receptor (Homo sapiens) (UniProt P07550). In words: Adrenergic beta2 receptor (ADRB2) small molecule agonists, cell-based qHTS assay (AID 1963593).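 Further: CHO cells stably overexpressing human ADRB2.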 A digest of the protocol:
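CHO cells stably over-expressing ADRB2 were plated overnight at 37C, then dosed with compounds plus a stimulation mix containing 100uM IBMX and 25uM Ro-20-1724 for 0.5hr at room temperature. cAMP was measured by HTRF competition, 1hr.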

Assay [19] has as its target D(2) dopamine receptor (Homo sapiens) (UniProt P14416). In words: Dopamine D2 receptor (DRD2) small molecule agonists, cell-based qHTS assay (AID 1963594). Further: nearly all actives have a fitted effect of over 35% in size. The method, boiled down: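 cAMP accumulation in DRD2-HEK293 cells measured by HTRF after 1 h detection; compounds added 10 min before NKH477 (200nM […]) forskolin-analogue stimulation, 30 min at room temperature, with Ro20-1724 present at 0.1 mM final.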

The target is the same in assay [20]. In words: Dopamine D2 receptor (DRD2) small molecule antagonists, cell-based qHTS assay (AID 1963595; active means well fitted inhibition curve with a large enough effect in the signal ratio in the repeat runs, with a control signal flat; the % refers to the signal ratio). The method, boiled down:
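Cells were plated and grown for 24 h at 37 °C. Ro20-1724 (0.1 mM final) went in first, then compound for 10 min. NKH477 (200 nM) with quinpirole (12 nM) followed for 30 min at RT, then HTRF detection reagents for 1 h.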

Chain of Gonadotropin-releasing hormone receptor (Homo sapiens) (P30968 whole entry, looked up): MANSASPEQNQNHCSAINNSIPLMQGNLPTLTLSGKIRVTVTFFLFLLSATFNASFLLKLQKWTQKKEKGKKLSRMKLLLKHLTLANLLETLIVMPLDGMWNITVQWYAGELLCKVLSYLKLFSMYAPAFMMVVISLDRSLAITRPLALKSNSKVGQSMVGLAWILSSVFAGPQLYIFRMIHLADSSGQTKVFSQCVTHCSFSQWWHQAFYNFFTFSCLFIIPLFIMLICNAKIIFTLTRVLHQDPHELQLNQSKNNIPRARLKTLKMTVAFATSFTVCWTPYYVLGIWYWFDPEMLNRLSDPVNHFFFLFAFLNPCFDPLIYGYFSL
Chain of 5-hydroxytryptamine receptor 2A (Homo sapiens) (P28223 whole entry, looked up): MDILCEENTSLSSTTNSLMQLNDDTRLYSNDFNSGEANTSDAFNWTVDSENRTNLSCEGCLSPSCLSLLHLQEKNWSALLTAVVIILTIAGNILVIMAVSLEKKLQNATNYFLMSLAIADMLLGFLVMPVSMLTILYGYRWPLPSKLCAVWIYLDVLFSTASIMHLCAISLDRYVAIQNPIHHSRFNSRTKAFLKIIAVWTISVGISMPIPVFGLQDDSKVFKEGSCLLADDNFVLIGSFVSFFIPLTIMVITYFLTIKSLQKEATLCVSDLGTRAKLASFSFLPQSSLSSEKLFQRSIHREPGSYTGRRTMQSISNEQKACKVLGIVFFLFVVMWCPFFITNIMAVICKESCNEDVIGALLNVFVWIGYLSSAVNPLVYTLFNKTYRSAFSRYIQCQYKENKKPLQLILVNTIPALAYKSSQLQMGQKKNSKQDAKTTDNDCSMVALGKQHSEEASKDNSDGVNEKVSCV
Chain of D(2) dopamine receptor (Homo sapiens) (P14416 whole entry, looked up): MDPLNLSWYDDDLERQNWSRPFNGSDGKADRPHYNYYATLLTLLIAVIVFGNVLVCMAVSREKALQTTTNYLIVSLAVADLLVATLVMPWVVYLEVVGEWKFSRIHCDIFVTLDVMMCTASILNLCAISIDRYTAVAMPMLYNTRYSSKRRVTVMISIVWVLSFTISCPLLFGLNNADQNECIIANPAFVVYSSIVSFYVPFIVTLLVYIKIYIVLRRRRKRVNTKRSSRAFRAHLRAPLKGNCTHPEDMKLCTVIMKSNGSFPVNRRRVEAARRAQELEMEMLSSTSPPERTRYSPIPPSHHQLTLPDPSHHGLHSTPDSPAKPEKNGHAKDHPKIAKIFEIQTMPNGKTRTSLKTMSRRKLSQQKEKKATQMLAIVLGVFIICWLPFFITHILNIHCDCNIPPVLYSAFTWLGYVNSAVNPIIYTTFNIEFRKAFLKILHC
Chain of Muscarinic acetylcholine receptor M1 (Homo sapiens) (P11229 whole entry, looked up): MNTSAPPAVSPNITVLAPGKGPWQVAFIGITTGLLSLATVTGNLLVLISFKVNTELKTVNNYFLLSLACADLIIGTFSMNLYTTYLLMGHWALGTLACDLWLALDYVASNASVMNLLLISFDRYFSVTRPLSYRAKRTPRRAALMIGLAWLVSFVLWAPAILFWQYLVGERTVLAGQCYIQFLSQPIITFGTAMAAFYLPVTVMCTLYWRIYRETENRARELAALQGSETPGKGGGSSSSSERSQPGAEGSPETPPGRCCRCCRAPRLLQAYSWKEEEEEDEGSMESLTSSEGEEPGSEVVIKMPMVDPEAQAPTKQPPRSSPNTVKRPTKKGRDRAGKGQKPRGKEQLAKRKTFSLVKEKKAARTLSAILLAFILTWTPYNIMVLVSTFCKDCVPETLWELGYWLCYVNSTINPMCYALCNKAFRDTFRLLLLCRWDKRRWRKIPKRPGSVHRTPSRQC
Chain of Beta-2 adrenergic receptor (Homo sapiens) (P07550 whole entry, looked up): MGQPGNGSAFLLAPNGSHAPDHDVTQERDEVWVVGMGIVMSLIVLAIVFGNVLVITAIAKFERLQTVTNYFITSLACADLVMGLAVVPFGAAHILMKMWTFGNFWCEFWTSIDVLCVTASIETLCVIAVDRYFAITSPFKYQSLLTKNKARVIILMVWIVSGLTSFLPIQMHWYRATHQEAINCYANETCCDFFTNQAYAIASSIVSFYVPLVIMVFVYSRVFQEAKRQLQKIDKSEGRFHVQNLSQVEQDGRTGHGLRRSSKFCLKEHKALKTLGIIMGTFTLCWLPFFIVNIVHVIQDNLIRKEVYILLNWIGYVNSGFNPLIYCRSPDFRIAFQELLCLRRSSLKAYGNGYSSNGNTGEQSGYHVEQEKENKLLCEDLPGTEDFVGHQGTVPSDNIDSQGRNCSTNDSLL

As for `Nc1ccc2c(c1)C(=O)c1ccccc1C2=O`, the Potency result in assay [1], in [3], in assay [4], in assay [5], in assay [6] and in assay [8] was “inactive” throughout. Also, the Potency entry in assay [9], in [10], in assay [11], in [12], in assay [13] and in assay [14] was “inactive” each time. In addition, the Potency result in assay [15] is “inactive”. Also, the Potency is 756 nM (active) and 243 nM (active) in assay [2]; “inactive and 4.08 µM (active)” in assay [7].

For `CCCCOC(=O)COc1ccc(Cl)cc1Cl`, the Potency result in [1], in assay [3], in assay [4], in assay [5], in [6] and in [7] was “inactive” in each case. The Potency entry in assay [8], in assay [9], in [10], in [11], in assay [12] and in [13] was “inactive” each time. For the same compound, the Potency entry in [16], in [17], in assay [15], in assay [18], in assay [19] and in assay [20] was “inactive” throughout. The Potency in assay [2] is 69.4 µM (active) and inactive.

`O=C(Cl)c1cccc(C(=O)Cl)c1`: the Potency entry in assay [1], in assay [2], in assay [3], in [4], in [5] and in [6] was “inactive” throughout. Further, the Potency result in assay [7], in assay [8], in assay [9], in assay [10], in [11] and in [12] was “inactive” each time. Besides, the Potency result in [13], in assay [14], in [16], in assay [17], in assay [15] and in assay [19] was “inactive” throughout. Also, in assay [20], the Potency entry was “inactive”.

Regarding `CC1=C(/C=C/C(C)=C/C=C/C(C)=C/C(=O)O)C(C)(C)CCC1`, the Potency result in assay [1], in assay [3], in assay [4], in [5], in [6] and in assay [7] was “inactive” throughout. Also, the Potency entry in assay [8], in assay [9], in [10], in assay [16], in [17] and in assay [15] was “inactive” in each case. The Potency entry in assay [18], in [19] and in [20] was “inactive” throughout. Also, the Potency in assay [2] was 68.7 µM (active) and 68.5 µM (active) and 23.7 µM (active).

Take `O=C(O)c1ccccc1C(=O)O`: the Potency entry in assay [1], in assay [2], in assay [3], in [4], in assay [5] and in assay [6] was “inactive” in each case. The Potency result in [7], in assay [8], in assay [9], in assay [10], in assay [11] and in assay [13] was “inactive” each time. Also, the Potency result in assay [14], in [16], in [17], in assay [15], in assay [18] and in assay [19] was “inactive” throughout. Besides, in assay [20], the Potency result was “inactive”.

As for `Cc1cn([C@H]2C=C[C@@H](CO)O2)c(=O)[nH]c1=O`, the Potency entry in assay [1], in assay [2], in assay [3], in [4], in assay [7] and in assay [8] was “inactive” each time. The Potency entry in assay [9], in [16], in assay [17], in [15], in assay [18] and in assay [19] was “inactive” each time. Further, the Potency result in [20] was “inactive”.
